Data taken from PubChem BioAssay (NCI).
Compounds without any hit were thinned out: in the full panel of roughly 79,000, 15% have a hit. No stated cut-off is given here; in the data, active means growth inhibition above about 70%; inactive means the rest.

Tests used:
[1] = NCI Yeast Anticancer Drug Screen. Data for the rad50 strain (AID 155);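 further: 0% = growth of vehicle-only cultures of the same strain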; settings: S. cerevisiae rad50 strain growth inhibition; at 50.0 µM; active compounds read high
How it was run: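 Yeast carrying a defined DNA repair defect were exposed to test compounds, and growth was compared with vehicle-treated controls to give percent inhibition.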

[2] = NCI Yeast Anticancer Drug Screen. Data for the mec2-1 strain (AID 157); settings: S. cerevisiae mec2-1 strain, at 50.0 µM, active compounds read high
How it was run: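 Cells of the genetically defined mec2-1 yeast strain are incubated with test compound. Inhibition of growth is calculated against vehicle-treated controls.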

[3] = NCI Yeast Anticancer Drug Screen. Data for the sgs1 mgt1 strain (AID 161);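 further: 0% = growth of cultures given vehicle only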; settings: S. cerevisiae sgs1 mgt1 strain, at 50.0 µM, active compounds read high
How it was run: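 Inhibition of yeast growth, normalised to vehicle-treated controls, is reported for a strain bearing genetic alterations in DNA damage repair.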

[4] = NCI Yeast Anticancer Drug Screen. Data for the cln2 rad14 strain (AID 165);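 further: 0% = growth equal to vehicle treated cultures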; settings: S. cerevisiae cln2 rad14 strain, at 50.0 µM, active compounds read high
How it was run: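 The screen exposed genetically defined yeast (cln2 rad14) to test compounds and scored growth inhibition relative to vehicle-treated controls.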

[5] = NCI Yeast Anticancer Drug Screen. Data for the bub3 strain (AID 167); settings: S. cerevisiae bub3 mutant strain, at 50.0 µM, active compounds read high
How it was run: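 Compounds were applied to a genetically altered yeast strain carrying a cell-cycle control defect. Growth inhibition was scored against vehicle-treated controls.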

[6] = NCI Yeast Anticancer Drug Screen. Data for the mlh1 rad18 strain (AID 175); settings: S. cerevisiae mlh1 rad18 strain growth inhibition; at 50.0 µM; active compounds read high
How it was run: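 Compound-treated yeast growth, normalised to vehicle controls. Strain bears defined DNA repair mutations.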

Measured: growth inhibition

CN(C)c1ccc(CC2Cc3ccccc3C2O)cc1 (stereo not drawn)
inactive: [1] 6.75% | [2] -6.55% | [3] 10.2% | [4] -11.7% | [5] 12.3% | [6] 5.9%

CC1Cn2c(nccc2=O)S1 (stereo not drawn)
inactive: [1] -15.1% | [2] -14.2% | [3] -33.4% | [4] 1.9% | [5] 3.5% | [6] -29.1%

Cc1cc2nccnc2cc1C
inactive: [1] -48.8% | [2] -65.8% | [3] -31.4% | [4] -3.4% | [5] -65.5% | [6] -23.2%

ONc1ccccc1
inactive: [1] 15.3% | [2] 6.1% | [3] 11.8% | [4] 16.7% | [5] 28.1% | [6] 16.6%

OC(COc1ccccc1)COc1ccccc1
inactive: [1] 1.35% | [2] 2.45% | [3] 16.4% | [4] -18.7% | [5] 8.1% | [6] 3.1%

CCC/C(=N/NC(=O)C1CCCO1)c1ccccc1 (stereo not drawn)
inactive: [1] -1.8% | [2] 18.4% | [3] 16.6% | [4] -4.2% | [5] 7.5% | [6] 26%

CC(=O)Oc1cc2c(c3ccc4ccccc4c13)CCc1ccccc1-2
inactive: [1] 11.8% | [2] -11.7% | [3] 10.1% | [4] 10.2% | [5] 0.1% | [6] 4.9%

Cc1ccnc(NC(=O)Nc2ccccc2Cl)c1
inactive: [1] 9.65% | [2] 8.15% | [3] 1.3% | [4] 3.15% | [5] 21% | [6] 12%

CC(=O)NC(C)(C)C1CCC(C)CC1 (stereo not drawn)
inactive: [1] -7.95% | [2] 5.45% | [3] 1.55% | [4] 8.05% | [5] 9.65% | [6] -38.8%

O=C1/C(=C/c2ccccc2)CCCC/C1=C\c1ccccc1
inactive: [1] 27.9% | [2] 31% | [3] 40.5% | [4] -1.9% | [5] 9.75% | [6] 15.9%

COc1ccc2c(c1)C13CCCC(C)(C(=O)NC1)C3CC2 (stereo not drawn)
inactive: [1] -0.15% | [2] -17.6% | [3] -16.3% | [4] 9% | [5] 2.35% | [6] -11.7%

O=C1C2CCSCN2C(=O)N1c1ccccc1 (stereo not drawn)
inactive: [1] -41.9% | [2] -14.9% | [3] -7.75% | [4] -15.9% | [5] -1.15% | [6] -19%

COc1c2occc2cc2ccc(=S)oc12
inactive: [1] 13.2% | [2] -10.4% | [3] 7.35% | [4] -4.6% | [5] -19.9% | [6] 23.1%

NC(=O)NC(=O)Cc1ccc([N+](=O)[O-])cc1
inactive: [1] 5.1% | [2] 0.1% | [3] 5.1% | [4] -5.15% | [5] 6.25% | [6] -0.35%

OCCSCCCCCCSCCO
inactive: [1] 6.95% | [2] 1.7% | [3] 5.85% | [4] 10.6% | [5] 2.7% | [6] 5.8%

O=C1C2CCCC2C1(c1ccccc1)c1ccccc1 (stereo not drawn)
inactive: [1] -7.25% | [2] 38.6% | [3] 64.2% | [4] -36.4% | [5] 49.9% | [6] 10.8%

CC1=C(C)C(=O)c2c(OC(=O)c3ccccc3)ccc(OC(=O)c3ccccc3)c2C1=O
inactive: [1] -18.8% | [2] 7.7% | [3] 19.3% | [4] -18.7% | [5] -1.2% | [6] -13.8%

CC(=O)CC(=O)Nc1cccc(C)n1
inactive: [1] -0.4% | [2] -9.95% | [3] -14.3% | [4] 3.8% | [5] 6.25% | [6] 7.25%

O=C1COC(C(O)(c2ccccc2)c2ccccc2)C(=O)N1 (stereo not drawn)
inactive: [1] -5.35% | [2] -18.9% | [3] -1.3% | [4] -65% | [5] -21.4% | [6] 6.25%

CC(=O)CC(C)(C)S(=O)(=O)Cc1ccccc1
inactive: [1] -3.4% | [2] 11.2% | [3] 6.9% | [4] -5.85% | [5] 19.4% | [6] 6.3%

O=C(N/C=C(/c1ccccc1)S(=O)Cc1ccccc1)Nc1ccccc1Cl (stereo not drawn)
inactive: [1] -8.45% | [2] -27.6% | [3] 0.85% | [4] -15.2% | [5] -9.7% | [6] -24.9%

NNc1ncnc2c1ncn2Cc1ccccc1
inactive: [1] 1.65% | [2] -3.1% | [3] 1.75% | [4] -2.05% | [5] -22.6% | [6] -14.4%

Cc1ccc(N=NN(C)C)cc1
inactive: [1] 2.55% | [2] 3.65% | [3] -9.55% | [4] -2.6% | [5] 1.55% | [6] 33%

CC(=O)OCC(OC(C)=O)C(OC(C)=O)C(OC(C)=O)C(OC(C)=O)C(C=O)OC(C)=O (stereo not drawn)
inactive: [1] -31.6% | [2] -1.7% | [3] 11.7% | [4] -37.2% | [5] -1.25% | [6] -7.95%

c1cc2c3c(cccc3c1)C1C2C2c3cccc4cccc(c34)C12 (stereo not drawn)
inactive: [1] -11.6% | [2] 18.2% | [3] 7.35% | [4] -2.7% | [5] 3.9% | [6] 0.05%

N#CC(c1cc2c(cc1Br)OCO2)N1CCOCC1 (stereo not drawn)
inactive: [1] 17.5% | [2] 19.4% | [3] 10.9% | [4] 8.25% | [5] 46% | [6] -11.8%

CCC(CC)C(=O)OCCOCCOCCOC(=O)C(CC)CC
inactive: [1] -9.3% | [2] -16.8% | [3] -2.15% | [4] 6.8% | [5] -3.35% | [6] 1%

Nc1nc(-c2cc(C(c3ccccc3)c3ccccc3)nc(N)n2)cc(C(c2ccccc2)c2ccccc2)n1
inactive: [1] -6.45% | [2] 13.8% | [3] -24.6% | [4] 3.45% | [5] -2.3% | [6] 9.95%

CSCCC(NCc1c(O)ccc2c(-c3ccccc3)cc(=O)oc12)C(=O)O (stereo not drawn)
inactive: [1] -23.3% | [2] -20.5% | [3] -30.1% | [4] -1.5% | [5] -2.95% | [6] -31.2%

CCOc1ccc(NC(=O)CC2SC(=Nc3ccc(C)cc3C)NC2=O)cc1 (stereo not drawn)
inactive: [1] 12.6% | [2] 24.5% | [3] 33.3% | [4] 44.3% | [5] 39.4% | [6] 28.8%

CCOC(=O)c1ccc(N=Cc2ccc(N(CCC#N)S(=O)(=O)c3ccccc3)cc2C)cc1
inactive: [1] -3.9% | [2] 15.1% | [3] -20% | [4] 6.95% | [5] 2.95% | [6] -3.95%

CON
inactive: [1] -16.2% | [2] -5.35% | [3] 2.4% | [4] -13.1% | [5] 0.3% | [6] -12.2%

CC1(O)OC(=O)c2ccc3ccccc3c21 (stereo not drawn)
inactive: [1] -11.4% | [2] -19.9% | [3] -9.35% | [4] 14.9% | [5] -20.8% | [6] 11%

O=C1C(O)C(c2ccccc2)c2ccccc2N1c1ccccc1 (stereo not drawn)
inactive: [1] 2.2% | [2] 5.35% | [3] 1.8% | [4] -5.9% | [5] -9.75% | [6] 15.1%

C[C@]12CCC(=O)C=C1CC[C@@H]1C2=CC[C@]2(C)/C(=C\CO)CC[C@@H]12
inactive: [1] 7.5% | [2] -14.4% | [3] 10.8% | [4] -5.4% | [5] -10.8% | [6] 9.4%

CCCN1CN(C(C(=O)N[C@@H]2C(=O)N3C(C(=O)O)=C(C)CSC23)c2ccc(O)cc2)CSC1=S (stereo partly drawn)
inactive: [1] 11.8% | [2] 7.15% | [3] 10.2% | [4] -25.8% | [5] -23.6% | [6] 34.4%

CC(C)=CCC1=C(O)[C@@](O)(CC=C(C)C)C(=O)C(C(=O)CC(C)C)=C1O
inactive: [1] 28.2% | [2] 7.95% | [3] 31.7% | [4] 26.4% | [5] 35.2% | [6] 29.6%

CCOc1ccccc1C(=O)N(CC)CC
inactive: [1] -8.55% | [2] -3.2% | [3] -4.6% | [4] -5.85% | [5] -9.8% | [6] -5.65%
